Experimental data published in PubChem BioAssay (NCI).
Compounds without any hit were thinned out: in the full panel of roughly 83,000, 20% have a hit.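 The test compound was applied at a single concentration to cells in 96-well plates for 48 hours, and percent growth was recorded.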 Values without a mark were called inactive. Calls of active or inactive are those of the source. How the source made its calls: active means growth percent below 10; inactive means the rest.

How the values were obtained:
Experiment in all cases: NCI-60 one-dose screen, 48 h (100 = growth as untreated, 0 = no growth, -100 = all killed)
Settings in all cases: 10 µM unless noted
NCI-H23 lung = system: NCI-H23 lung
NCI-H226 lung = system: NCI-H226 lung
NCI-H322M lung = system: NCI-H322M lung
HOP-62 NSCLC = system: HOP-62 NSCLC
NCI-H460 lung = system: NCI-H460 lung
HOP-92 NSCLC = system: HOP-92 NSCLC
NCI-H522 lung = system: NCI-H522 lung
A549/ATCC NSCLC = system: A549/ATCC NSCLC
COLO 205 colon = system: COLO 205 colon
DU-145 prostate = system: DU-145 prostate
K-562 leukemia = system: K-562 leukemia
MALME-3M melanoma = system: MALME-3M melanoma
MDA-MB-231 breast = system: MDA-MB-231 breast
RXF 393 renal = system: RXF 393 renal
SF-268 CNS = system: SF-268 CNS
SF-295 CNS = system: SF-295 CNS
SF-539 CNS = system: SF-539 CNS
UACC-257 melanoma = system: UACC-257 melanoma
M14 melanoma = system: M14 melanoma
786-0 renal = system: 786-0 renal

SMILES | growth (NCI-H23 lung) | growth (NCI-H226 lung) | growth (NCI-H322M lung) | growth (HOP-62 NSCLC) | growth (NCI-H460 lung) | growth (HOP-92 NSCLC) | growth (NCI-H522 lung) | growth (A549/ATCC NSCLC) | growth (COLO 205 colon) | growth (DU-145 prostate) | growth (K-562 leukemia) | growth (MALME-3M melanoma) | growth (MDA-MB-231 breast) | growth (RXF 393 renal) | growth (SF-268 CNS) | growth (SF-295 CNS) | growth (SF-539 CNS) | growth (UACC-257 melanoma) | growth (M14 melanoma) | growth (786-0 renal)
CN1CCN(Cc2ccc(NC(=O)c3[nH]ncc3Nc3ccnc4ccsc34)cc2)CC1 | 15.4% | 5.11% (active) | 20% | 40.4% | 8.74% (active) | 76.2% | 47.2% | 24.1% | 18.9% | 14.7% | 26.5% | 60.6% | 12.6% | -44.9% (active) | 20.3% | 56.6% | 2.32% (active) | 85.7% | 48.9% | –
COCCOc1ccc(-c2nc3ccc(-c4nc5ccc(N6CCN(C)CC6)cc5[nH]4)cc3[nH]2)cc1 | -4.24% (active) | -8.04% (active) | 17% | 14.2% | 35.9% | 26.4% | -41.9% (active) | 67.9% | -10.9% (active) | 29.7% | – | -38.9% (active) | 8.21% (active) | -62.8% (active) | 7.43% (active) | 48.4% | -30.7% (active) | 8.32% (active) | 1.05% (active) | 26.8%
CN1CCN(Cc2ccc(NC(=O)c3[nH]ncc3Nc3ncnc4sccc34)cc2)CC1 | -1.52% (active) | 10.9% | 21.6% | 22.4% | 5.43% (active) | -13.3% (active) | 14% | 13.5% | -8.12% (active) | 7.12% (active) | – | 16.7% | -4.43% (active) | -51.1% (active) | -3.74% (active) | 24% | -30.2% (active) | 33.9% | 22.6% | –
CNC(=O)c1cc(Oc2ccc3nc(NC(=O)Nc4ccc(CN5CCOCC5)c(C(F)(F)F)c4)sc3c2)ccn1 | -4.08% (active) | 17.3% | 49.6% | 44.6% | 9.7% (active) | -7.77% (active) | 22.4% | 20.9% | 21% | 31.5% | 5.93% (active) | 8.17% (active) | 28.8% | 44.6% | 34.9% | 11% | 16.5% | 18% | 23.2% | –
O=C(O)c1c([N+](=O)[O-])cnc2ccccc12 | 91.5% | 91.8% | 96.6% | 90.6% | 106% | – | 100% | 102% | 121% | 116% | 112% | 88.4% | 107% | 110% | 104% | 102% | – | 97.1% | 93.5% | 105%
Cc1cc(Nc2nc(N3CCNCC3)nc3ccccc23)n[nH]1 | 96.4% | 86.5% | 91.1% | 109% | 93.4% | – | 76.4% | 80.8% | 90.8% | 119% | 81.5% | 80.4% | 103% | – | 90.6% | 88% | 79.4% | 87.1% | 92.5% | 76.1%
CCCCCC(=O)N(CCCC)CCCC | 107% | 99.7% | 89.4% | 104% | 110% | – | 97.6% | 100% | 125% | 120% | 94.8% | 96.8% | 99.7% | – | 115% | 88.2% | 97.4% | 92.1% | 104% | 104%
CCOC(=O)N1CCN(c2nc(Nc3cc(C)[nH]n3)c3ccccc3n2)CC1 | 65.8% | 34.8% | 88.5% | 49.6% | 23.1% | – | 10.4% | 34.4% | 14% | 47.5% | 17.4% | 77.6% | 63.7% | – | 42.6% | 36.5% | 46.8% | 65.7% | 61.6% | 44%
CCCC(=O)Oc1ccc(/C(=C(/CC)Cc2ccccc2)c2ccc(OCCN3CCCC3)cc2)cc1 | 81.7% | 96% | 79.2% | 82.8% | 20.8% | – | 78.4% | 67.8% | -6.63% (active) | 87% | 2.42% (active) | 91.4% | 78.2% | 68.2% | 67.4% | 100% | – | 87.6% | 63.9% | 76.6%
COc1cccc(NC(=O)c2sc3nc4c(cc3c2N)CN(Cc2ccccc2)CC4)c1 | 81.2% | 57.2% | 74% | 31.4% | 45.6% | – | 68% | 62.1% | 78.6% | 66.1% | 33.2% | – | 62.5% | 49.3% | 42.9% | 49.6% | 30.5% | 61.2% | 68.2% | 37.2%
COc1cc(-c2cc(-c3nc4ccc(Cl)cc4[nH]3)[nH]n2)cc(OC)c1OC | 45.5% | 18.1% | 51.4% | 40.1% | 60.4% | – | 45.3% | 50% | 60.5% | 57.8% | 43.2% | 50.4% | 81.1% | 46.6% | 81.7% | – | – | 62.9% | 38.1% | 65.1%
C=CC[N+]1(CCO)CCN=C1CCCCCCCCCCCCC (stereo not drawn) | -86.7% (active) | 3.45% (active) | 73.9% | -90.5% (active) | -85.8% (active) | – | -82.6% (active) | 0.535% (active) | -91.4% (active) | -90.4% (active) | -53.9% (active) | -61.9% (active) | -70.1% (active) | -55.3% (active) | -60.6% (active) | 47.5% | -96.6% (active) | -80.3% (active) | -86.2% (active) | -97.1% (active)
CSc1nc(NCCCNc2ccnc3cc(Cl)ccc23)cc(-c2ccccc2)n1 | 67.6% | 84.4% | 85.5% | 81.3% | 70% | – | 73.5% | 74.3% | -76% (active) | 81.3% | – | 56.9% | 45.4% | 60.9% | 67.9% | 56.9% | – | 68.1% | -42.5% (active) | 72.9%
CN1CCN(Cc2ccc(NC(=O)c3[nH]ncc3Nc3ncnc4[nH]ccc34)cc2)CC1 | -12.2% (active) | -21.3% (active) | 3.32% (active) | 14.1% | 2.62% (active) | – | 1.39% (active) | 11.4% | -51% (active) | 3.78% (active) | 5.62% (active) | -23.3% (active) | 0.311% (active) | -70.2% (active) | -6.72% (active) | 9.36% (active) | -65% (active) | 15.7% | 0.163% (active) | –
C=C1CC[C@@H]2[C@](C)(COC(C)=O)[C@H](OC(C)=O)CC[C@@]2(C)[C@@H]1CC(Nc1ccc(S(=O)(=O)Nc2nc(C)cc(C)n2)cc1)C1=CCOC1=O (stereo partly drawn) | 84.3% | 86.7% | 97.2% | 103% | 90.3% | – | 22% | 65.3% | 77% | 82.3% | 19.1% | 96.3% | 107% | 85.1% | 93.3% | 97% | – | 67.9% | 63.8% | 103%
CC/C(=C(\c1ccc(O)cc1)c1ccc(OCCN(C)CCN(C)C(=O)CCCCC(=O)c2c(C)[nH]c(/C=C3\N=C(c4ccc[nH]4)C=C3OC)c2C)cc1)c1ccccc1 | 94.1% | 90.5% | 88.7% | 81% | 76.8% | – | 84.3% | 88.5% | 91.3% | 65.8% | 42.9% | 116% | 35.1% | 83% | 75.9% | 89.2% | – | 99.8% | 39.7% | 103%
CC(=O)C1=C(O)C=C2Oc3c(C(=O)/C=C/c4ccccc4)c(O)c(C)c(O)c3[C@]2(C)C1=O | 42.4% | 53.9% | 31.5% | 37.3% | 40.9% | – | 21.6% | 15% | 40.4% | 57% | 24.9% | 74.2% | 61.2% | 62.9% | 35.2% | 19.5% | – | 44.5% | 36.1% | 30.7%
